# Screening data (PubChem)
# BaF3 parental = reduces parental Ba/F3 cell viability, JAK2V617F counter-screen; CellTiter-Glo ATP luminescence; inhibition, % at 5.6 µM; 220,000 tested, 1.1% active; AID 1486;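 active = inhibition above a per-campaign cutoff, the mean inhibition of all tested compounds plus 3 SD, cut at about 27% in these data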
# aSyn 5UTR inh = MLPCN primary screen, SNCA 5' untranslated region | alpha-synuclein 5'UTR reporter, inhibitor activity | inhibition, % (tested at 7.5 µM) | 300,000 tested, 0.82% active; in the data active = inhibition above about 60%;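 also: H4 neuroglioblastoma cells stably carrying SNCA 5'UTR luciferase fusion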
# Ba/F3 V617F tox = reduce viability of Ba/F3 cells dependent on JAK2V617F | AID 1446 | inhibition, % at 5.6 µM | Ba/F3 EpoR-JAK2V617F viability, ATP luminescence | 220,000 tested, 1.1% active;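 active = inhibition above the campaign mean plus 3 SD over all tested compounds, cut at about 24% in these data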;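 also: cytokine-independent growth of Ba/F3 cells driven by EpoR plus mutant JAK2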
# KLF5 inhibitor = kruppel-like factor 5 inhibition; DLD-1 KLF5 promoter-luciferase reporter, luminescence; inhibition, % at 5 µM; 290,000 tested, 0.23% active;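 active = inhibition above a per-plate limit of that plate's mean compound inhibition plus 3 SD, cut at about 60% in these data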;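 also: higher means less KLF5 promoter-driven luciferase light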
# IEC-6 tox = kills IEC-6 intestinal cells in KLF5 counter-screen; 290,000 tested, 0.78% active; IEC-6 cytotoxicity, luminescence viability; inhibition, % at 5 µM
# APP transl inh = APP translation inhibition. SH-SY5Y APP 5'UTR-luciferase reporter, luminescence. inhibition, % at 2 µM. 190,000 tested, 0.82% active. AID 1285;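 active = inhibition above a set limit, derived from the sample mean plus 3 SD, cut at about 45% in these data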
# IEC-6 cytotox cf = IEC-6 cytotoxicity, confirmation assay; 1,900 tested, 63% active; inhibition, % at 5 µM; IEC-6 rat intestinal epithelial viability, luminescence; AID 1907; shares compounds with IEC-6 tox
# A number is an active result; . = inactive; / = no result given. Shown are actives, neighbours in structure and some others; about 2.2% of the full set was active somewhere. Rule as the data show it, unless noted: active = inhibition above about 22%; inactive = the rest.
SMILES,BaF3 parental,aSyn 5UTR inh,Ba/F3 V617F tox,KLF5 inhibitor,IEC-6 tox,APP transl inh,IEC-6 cytotox cf
CCOC(=O)Cn1c(S(=O)(=O)Cc2cccc(F)c2)nc(-c2ccccc2)c1-c1ccccc1,.,.,.,.,23,.,.
CC(C)C(CCNC1CCN(C)CC1)c1ccc(Cl)cc1 (configuration not stated),/,.,/,.,35.7,/,56.5
O=C1C=C(Nc2ccc(Cl)cc2Cl)CC(c2ccco2)C1 (configuration not stated),47,.,.,.,54,.,48
CN1CCC(NCCC(c2ccc(F)cc2)c2ccc(Cl)cc2)CC1 (configuration not stated),/,.,/,.,49.3,/,100.1
Cn1c(-c2ccc(F)cc2)cnc1NCc1cccc(F)c1,.,.,.,.,.,.,/
CNC(=O)c1sc2nc(-c3ccc(OC)cc3)cn2c1C,.,.,.,.,.,.,/
O=C(O)CCCSCC(=O)Nc1ccccc1,.,.,.,.,.,.,/
Cc1nnc(NC2CCCCC2)[nH]c1=O,.,.,.,.,.,.,/
O=C(CSc1cccc[n+]1[O-])N1CCCCCC1,.,.,.,.,.,.,/
Cc1cccc(-c2nnc3n2N=C(c2ccccc2Br)CS3)c1,32.5,.,37.1,.,34.0,.,.
C/C(=N\NC(=O)c1nnn(-c2nonc2N)c1CN(C)c1ccccc1)c1ccccc1O,/,.,/,.,51,/,50
O=C(Nc1ccc(Cl)c(Cl)c1)Nc1ccon1,/,.,/,.,74,/,58
Cc1nn(CC(=O)Nc2ccc(C(=O)N(C)C)cc2)c(=O)c2ccccc12,.,.,.,.,.,.,/
COc1ccc(-c2coc3cc4oc(=O)cc(C)c4cc23)cc1F,.,.,.,.,.,.,/
CC(=O)Nc1ccc(NS(=O)(=O)c2cc(-c3cnc(C4CC4)o3)ccc2C)cc1,/,.,/,.,23,/,24
CN(C)S(=O)(=O)c1ccc(C(=O)OCCN=C2NS(=O)(=O)c3ccccc32)cc1,/,.,/,.,.,/,/
O=C1CC(c2cccc(Cl)c2)c2cc3c(cc2N1)CCC3 (configuration not stated),27,.,.,.,28,.,29
COC(C(=O)Nc1ccnn1C1CCN(Cc2ccc(C)o2)CC1)c1ccccc1 (configuration not stated),/,.,/,.,.,/,/
COc1cc2ncnc(Nc3cccc(Cl)c3)c2cc1OC,.,/,.,.,.,/,/
O=C(CSc1cccc[n+]1[O-])Nc1ccccc1Oc1ccccc1,.,.,.,.,24,.,.
CC1(C)N=C(N)N=C(N)N1c1cccc(C(=O)O)c1,.,.,.,.,37,.,.
CCN(c1ccc(OC)cc1)S(=O)(=O)c1ccc(-c2cc(C)no2)s1,/,.,/,.,.,/,/
CCCNC(=O)c1ccccc1NC(=O)c1ccc2c(c1)NC(=O)C(C)S2 (configuration not stated),/,.,/,.,42,/,.
Cc1ccc(C(=O)Nc2ncc(Cc3ccccc3)s2)o1,79.1,.,81.0,.,51.3,.,39.7
Cc1ccc(CS(=O)Cc2ccc(C(=O)N3CCN(c4ccccn4)CC3)o2)cc1 (configuration not stated),/,.,/,.,.,/,/
SMILES,BaF3 parental,aSyn 5UTR inh,Ba/F3 V617F tox,KLF5 inhibitor,IEC-6 tox,APP transl inh,IEC-6 cytotox cf
CCOC(=O)c1c(C)nc2cc(C)ccn12,.,.,.,.,.,.,/
Cc1ccc(/C=N/NC(=O)c2n[nH]c3c2CCCC3)cc1,93,77,93,.,88,/,83
Cc1cc(CN2C(=O)c3ccccc3C2=O)no1,.,.,.,.,.,.,/
COC1CCCN(Cc2cn(C)nc2-c2ccc(Oc3ccccc3)cc2)C1 (configuration not stated),.,.,.,.,.,.,/
O=C(c1ccc(CS(=O)Cc2ccc(Cl)cc2)o1)N1CCN(c2cccc(Cl)c2)CC1 (configuration not stated),/,.,/,.,.,/,/
COc1ccc(-c2ccnc(-c3ccc(O)cc3)n2)cc1,59,.,79,.,69,93,60
Cc1ccc(NC2CCCN(C(=O)c3ccccc3-c3ncc[nH]3)C2)cc1C (configuration not stated),/,.,/,.,.,/,/
COc1cccc(/C=N/NC(=O)c2ccc3nc[nH]c3c2)c1O,.,.,.,.,.,/,/
NC(=O)c1ccc[n+](CC(=O)c2ccccc2)c1,27,.,60,.,22,/,.
C/C(=N\NC(=O)c1ccc(F)cc1)c1ccccn1,/,.,/,.,32,/,98
CN(C)CCCN(C(=O)c1ccco1)c1nc2cc3c(cc2s1)OCO3,/,.,/,.,45,/,.
CCOc1ccc(S(=O)(=O)n2cc(F)c(=O)[nH]c2=O)cc1[N+](=O)[O-],/,.,/,.,54.8,/,.
CC(C)c1nc(SCC(=O)Nc2cccc(C(F)(F)F)c2)c2c(=O)n(C)c(=O)n(C)c2n1,.,.,.,.,.,.,/
C#CC(=O)N(c1ccc(OC)c(OC)c1)C(C(=O)NC1CCCC1)c1cccs1 (configuration not stated),52,.,99,.,100,.,79
Cc1nn2c(-c3ccccc3)ccnc2c1Br,/,.,/,.,.,/,/
CC1=CC(C)(C)N(S(=O)(=O)c2ccc(F)cc2)c2ccccc21,.,.,.,.,.,.,/
COc1ccc(-n2nnc3c(=O)n(Cc4cccc(C)c4)cnc32)cc1,.,.,.,.,.,.,/
Cc1ccc(NC(=O)c2ccc(Cl)cc2[N+](=O)[O-])nc1,64,.,74,.,38,.,49
